The chains are these.
B1: ENSMUSG00000043670.181|Diras1 (ssRNA)
RNA: GGGAGUUCUACAGUCCGACGAUCGCUUCGAUAUCCGCAUGCUACCCUAGGGCUCUGACAGAAUCUGAGCCUCUUUGCUGGUCAUGUGUACUCUGGAGACUGUCCCCCAUGUCUGCCCUGAGUUACGGAGCCCCUGUGGUAUCUGCGAGACUGUCCAGGAGACUUGAGUGGCUCCUGGGCCUGUGUCCCACCCAGAUGAGGGUGACUUAGAAUUCUGUGUUUAUGUGCCUGUGUGUGUGGAUGGGUGUGUGUCUGUCUUGGGAUGGGGUGUUCUUGCACCACUUUGUGUUCUUAGUGAGACCACCUCUUGCGGUCGCACUAGUGUGGAAUUCUCGGGUGUCAAGG
B2: ENSMUSG00000043670.182|Diras1 (ssRNA)
RNA: GGGAGUUCUACAGUCCGACGAUCGCUUCGAUAUCCGCAUGCUAGGCUCUGACAGAAUCUGAGCCUCUUUGCUGGUCAUGUGUACUCUGGAGACUGUCCCCCAUGUCUGCCCUGAGUUACGGAGCCCCUGUGGUAUCUGCGAGACUGUCCAGGAGACUUGAGUGGCUCCUGGGCCUGUGUCCCACCCAGAUGAGGGUGACUUAGAAUUCUGUGUUUAUGUGCCUGUGUGUGUGGAUGGGUGUGUGUCUGUCUUGGGAUGGGGUGUUCUUGCACCACUUUGUGUUCUUAGUGAGACCACAGUGUACUCUUGCGGUCGCACUAGUGUGGAAUUCUCGGGUGUCAAGG
B3: ENSMUSG00000043670.177|Diras1 (ssRNA)
RNA: GGGAGUUCUACAGUCCGACGAUCGCUUCGAUAUCCGCAUGCUACGGUGAUAGGACUAGUGGCUGCUGCCCUAGGGCUCUGACAGAAUCUGAGCCUCUUUGCUGGUCAUGUGUACUCUGGAGACUGUCCCCCAUGUCUGCCCUGAGUUACGGAGCCCCUGUGGUAUCUGCGAGACUGUCCAGGAGACUUGAGUGGCUCCUGGGCCUGUGUCCCACCCAGAUGAGGGUGACUUAGAAUUCUGUGUUUAUGUGCCUGUGUGUGUGGAUGGGUGUGUGUCUGUCUUGGGAUGGGGUGUUCUUGCACCCUCUUGCGGUCGCACUAGUGUGGAAUUCUCGGGUGUCAAGG
B4: ENSMUSG00000043670.180|Diras1 (ssRNA)
RNA: GGGAGUUCUACAGUCCGACGAUCGCUUCGAUAUCCGCAUGCUACUGCUGCCCUAGGGCUCUGACAGAAUCUGAGCCUCUUUGCUGGUCAUGUGUACUCUGGAGACUGUCCCCCAUGUCUGCCCUGAGUUACGGAGCCCCUGUGGUAUCUGCGAGACUGUCCAGGAGACUUGAGUGGCUCCUGGGCCUGUGUCCCACCCAGAUGAGGGUGACUUAGAAUUCUGUGUUUAUGUGCCUGUGUGUGUGGAUGGGUGUGUGUCUGUCUUGGGAUGGGGUGUUCUUGCACCACUUUGUGUUCUUAGUGACUCUUGCGGUCGCACUAGUGUGGAAUUCUCGGGUGUCAAGG
B5: ENSMUSG00000043670.175|Diras1 (ssRNA)
RNA: GGGAGUUCUACAGUCCGACGAUCGCUUCGAUAUCCGCAUGCUAAGUCCCUGUGUGCGGUGAUAGGACUAGUGGCUGCUGCCCUAGGGCUCUGACAGAAUCUGAGCCUCUUUGCUGGUCAUGUGUACUCUGGAGACUGUCCCCCAUGUCUGCCCUGAGUUACGGAGCCCCUGUGGUAUCUGCGAGACUGUCCAGGAGACUUGAGUGGCUCCUGGGCCUGUGUCCCACCCAGAUGAGGGUGACUUAGAAUUCUGUGUUUAUGUGCCUGUGUGUGUGGAUGGGUGUGUGUCUGUCUUGGGAUGGGGCUCUUGCGGUCGCACUAGUGUGGAAUUCUCGGGUGUCAAGG
B6: ENSMUSG00000043670.176|Diras1 (ssRNA)
RNA: GGGAGUUCUACAGUCCGACGAUCGCUUCGAUAUCCGCAUGCUAUGUGUGCGGUGAUAGGACUAGUGGCUGCUGCCCUAGGGCUCUGACAGAAUCUGAGCCUCUUUGCUGGUCAUGUGUACUCUGGAGACUGUCCCCCAUGUCUGCCCUGAGUUACGGAGCCCCUGUGGUAUCUGCGAGACUGUCCAGGAGACUUGAGUGGCUCCUGGGCCUGUGUCCCACCCAGAUGAGGGUGACUUAGAAUUCUGUGUUUAUGUGCCUGUGUGUGUGGAUGGGUGUGUGUCUGUCUUGGGAUGGGGUGUUCUCUCUUGCGGUCGCACUAGUGUGGAAUUCUCGGGUGUCAAGG
B7: ENSMUSG00000031028.287|Tub (ssRNA)
RNA: GGGAGUUCUACAGUCCGACGAUCGCUUCGAUAUCCGCAUGCUAGGCUGGAUUGAUGUAAAUGGAAGUAGUACUUUAAGAAAGCUCUAGAUUUCCCAGGUUGGACACUCGACGAAAGGCACACCUGCUGCAGCAGGUUCUGACACACCUGAGCCAUACAUUGCCAUCAGAGAACCCUCAGCGAGGUAGCCUUUGUUUACAGUCUAGUUUCUAGAGGGCAGUAGGACUUCCAUGCUGGGGCUGGCCUAUCUCCUGAUGAAAGAUUACAGUGCCAUCUCCUUCCCAUAGUUCUGUGUCUGCCCUCCCUCUUGCGGUCGCACUAGUGUGGAAUUCUCGGGUGUCAAGG
B8: ENSMUSG00000029636.242|Wasf3 (ssRNA)
RNA: GGGAGUUCUACAGUCCGACGAUCGCUUCGAUAUCCGCAUGCUACAUUGUGUCAGUUGACAGGGAAUGCCUGUGGGAUAAUUAAAAAUGGUUUUUGCUCAUGAGUUUGGGAUGUCACCCAGCCGCCCACAUCGCCUGCUAUGUGUGUGGACGCCUGUCCGCUUGGCCAGCUAUCCUGUAACACCUGCCAGUAGUAGGUUUUCCUCAUGUCACUAUGACAGUGAAAGCCCAUGUGCAAGCCCCUCCCUACGCCCUGCUUUGGCGUGUGUCUGAGUGCUCUGUGCUGCGCCAUGGCCAUCCUGGAGCUCUUGCGGUCGCACUAGUGUGGAAUUCUCGGGUGUCAAGG
B9: ENSMUSG00000028439.73|Fam219a|190:194 (ssRNA)
RNA: GGGAGUUCUACAGUCCGACGAUCGCUUCGAUAUCCGCAUGCUAGUAAGCGUUGGGUGAAGGGAUCACAGGGCCGGAAGGUUGGCCCCAGCCAGUGAAGCCAUGAAUCCCCCCCAAGCCCGGCUUGGAAAGGAAGGAAAGGGGUUUUGAGAAGAAAAGGAUCCAAGCAAUGGGGGCAGUUCUCACACCUCAGAGCCCCUCUCCCCAAACCCUGUGCCAGCCCAUAUACCUAUUACACAUUUCCCCUCAUCUCCAGAUGGGAAGCCUGGCAGCGCUGUCCAAAGGGAUACUGUCUCUCCAUUAGACUCUUGCGGUCGCACUAGUGUGGAAUUCUCGGGUGUCAAGG

Experimental findings from PMC12864922, “TDP-43 directly inhibits mRNA accumulation in neurites through modulation of mRNA stability” are described below.

Over roughly 9,900 sequences, “r (bound/input frequency ratio)” has its median near 0.7; the highest 2% begin near 6.5. The list comes from a sample in which the highest values are over-represented; it also holds similar and randomly drawn sequences.

TDP-43, sequence (Q13148 whole entry): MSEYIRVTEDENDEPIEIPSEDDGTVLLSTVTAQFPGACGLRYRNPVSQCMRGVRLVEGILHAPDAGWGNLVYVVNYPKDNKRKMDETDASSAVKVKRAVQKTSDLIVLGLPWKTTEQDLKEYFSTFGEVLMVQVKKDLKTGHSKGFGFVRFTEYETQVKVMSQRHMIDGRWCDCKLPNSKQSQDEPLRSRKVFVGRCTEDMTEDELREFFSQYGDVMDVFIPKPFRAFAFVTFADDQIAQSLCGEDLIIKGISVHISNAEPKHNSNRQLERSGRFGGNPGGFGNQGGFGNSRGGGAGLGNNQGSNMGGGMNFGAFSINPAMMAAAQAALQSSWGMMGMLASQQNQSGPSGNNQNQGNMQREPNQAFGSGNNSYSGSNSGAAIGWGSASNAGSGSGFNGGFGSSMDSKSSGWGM

This test addresses TDP-43 (Homo sapiens, UniProt Q13148 1-414). The test is described as follows: RNA Bind-n-Seq with designed 260-mer pool; 25 mM Tris-HCl, 150 mM KCl, 3 mM MgCl2, BSA (printed 500 mg/mL), 20 units/mL SUPERase IN; pH not stated; 500 nM RNA pool, 1 h, 4 C; TDP-43 5, 50, 500 nM; high values mean tight binding. The following applies: protein: recombinant; tags: SBP (GST cleaved off with PreScission; pGEX-GST-SBP). The gist of the method:
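For each oligo, R gives binding as its mapped-read-normalized abundance after pulldown divided by its abundance in input. Bead-captured SBP-tagged TDP-43 (5, 50 or 500 nM) was incubated with 500 nM of an in vitro-transcribed 260-nt 3′ UTR oligo pool for 1 h at 4 °C in 25 mM Tris-HCl, 150 mM KCl, 3 mM MgCl2, BSA and SUPERase IN on streptavidin beads. Washed, biotin-eluted RNA was reverse transcribed, PCR-amplified and sequenced.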
Regarding B1, the binding signal was 6.26 R (bound/input frequency ratio).

In the case of B2, the binding signal is 5.77 R (bound/input frequency ratio).

With B3, the binding signal is 6.1 R (bound/input frequency ratio).

Turning to B4, the binding signal was 6.66 R (bound/input frequency ratio).

Consider B5, for which the binding signal is 6.15 R (bound/input frequency ratio).

As to B6, the binding signal is 6.8 R (bound/input frequency ratio).

Consider B7, for which the binding signal was 0.856 R (bound/input frequency ratio).

For B8, the binding signal was 0.663 R (bound/input frequency ratio).

Turning to B9, the binding signal was 0.449 R (bound/input frequency ratio).
